The values below come from PubChem BioAssay AID504637 (National Center for Advancing Translational Sciences (NCATS), 2011).

The whole screen tested about 1,100 compounds, of which about 430 (39%) were called active. Roughly 44% stayed inconclusive and do not appear here. Calls follow the shape of the dose curve; as a rule, active = well fitted inhibition curve with a large enough effect; inconclusive = small, poorly fitted or top-dose-only effect, or effect the other way; inactive = flat fitted curve, though single readings scatter. The set was probably picked from earlier hits. Only a selection was taken, and actives are over-represented in it overall.
Potency is read from the fitted curve at half-maximal effect.

Chain of ATP-dependent 6-phosphofructokinase (Trypanosoma brucei brucei) (O15648 whole entry, looked up): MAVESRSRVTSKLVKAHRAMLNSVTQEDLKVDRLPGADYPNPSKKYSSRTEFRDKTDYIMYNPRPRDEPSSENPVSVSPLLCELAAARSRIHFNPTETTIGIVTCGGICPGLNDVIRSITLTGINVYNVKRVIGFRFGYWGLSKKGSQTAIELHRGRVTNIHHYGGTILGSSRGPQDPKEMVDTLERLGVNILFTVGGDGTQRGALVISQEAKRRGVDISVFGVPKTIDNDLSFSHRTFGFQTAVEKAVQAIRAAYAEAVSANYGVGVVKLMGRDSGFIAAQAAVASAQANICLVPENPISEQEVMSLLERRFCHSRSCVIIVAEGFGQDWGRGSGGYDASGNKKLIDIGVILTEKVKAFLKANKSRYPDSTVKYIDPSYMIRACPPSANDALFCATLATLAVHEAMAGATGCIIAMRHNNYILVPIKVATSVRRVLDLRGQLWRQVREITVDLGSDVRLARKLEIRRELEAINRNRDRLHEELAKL

This assay deals with ATP-dependent 6-phosphofructokinase (Trypanosoma brucei brucei) (UniProt O15648). Kind of assay: Inhibitors of T. brucei phosphofructokinase: Hit Validation. Also: nearly all actives have a fitted effect of over 60% in size. The settings on record: purified T. brucei PFK, ADP-Glo luminescence, 45 min; series mostly up to 57.5 µM. The text has this:
NCGC Assay Overview: Various species of the protozoan family Trypanosomatidae are responsible for a range of serious human diseases in tropical and subtropical areas of the world. […] Many of the disorders caused by trypanosomatids are fatal if left untreated, but most currently used drugs are inefficient and toxic. […] Oxidative metabolism involving the mitochondrial tricarboxylic acid cycle and oxidative phosphorylation are repressed in these parasites, and recent RNA interference (RNAi) experiments have shown that even partial depletion of certain individual glycolytic enzymes can lead to the death of cultured parasites. One such glycolytic enzyme, phosphofructokinase (PFK), catalyzes the formation of fructose-1,6-bisphosphate (F1,6BP) and ADP from fructose-6-phosphate (F6P) and ATP, and in many metabolic circumstances makes an important contribution to the control of flux through the glycolytic pathway. As a specific glycolytic target, PFK is particularly attractive as it catalyzes the first irreversible step in glycolysis, and structural and kinetic studies have shown very substantial and essential differences from corresponding host enzymes, allowing for the discovery of parasite-selective inhibitors. The goal of this screen is to find small-molecule inhibitors of T. brucei PFK using a biochemical assay that measures PFK activity as a function of ADP production. A luminescence-based assay for T. brucei PFK activity has been developed which uses luciferase to detect production of ADP. Traditional luciferase-based nucleotide detection reagents rely on ATP production as a direct substrate for the luciferase reaction; however, PFK catalyzes the transfer of a phosphate from ATP to F6P, resulting in the net depletion of ATP. To directly measure the ADP product of the PFK reaction, we used the ADP-Glo detection kit (Promega), which utilizes two separate reactions to 1) deplete all remaining uncatalyzed ATP and 2) convert all remaining ADP to ATP, which is then detected through a traditional luciferase-coupled reaction. Compounds were screened as a concentration-titration series that ranged from 57uM to 0.7nM. 1. Verlinde, C.L., et al., Glycolysis as a target for the design of new anti-trypanosome drugs. Drug Resist Updat, 2001. 4(1): p. 50-65. 2. Albert, M.A., et al., Experimental and in silico analyses of glycolytic flux control in bloodstream form Trypanosoma brucei. J Biol Chem, 2005. 280(31): p. 28306-15. 3. […] J Mol Biol, 2009. 385(5): p. 1519-33. NIH Molecular Libraries Probe Production Network [MLPCN] NIH Chemical Genomics Center [NCGC] Grant: 1 R03 MH092153-01 PI Name: Malcolm Walkinshaw, University of Edinburgh
NCGC Assay Protocol Summary: Substrate buffer was dispensed into white, solid 1536-well plates at 3uL/well in 0.1M triethanolamine (TEA) buffer, pH 8.0, containing final concentrations of 5 mM MgCl2, 0.01% Tween20, 0.5 mM fructose-6-phosphate (F6P) and 0.1mM ATP. Then, 23 nL of compounds or DMSO were delivered to each well using a pin tool. One uL T. brucei PFK (0.1M TEA, 0.01% Tween20, 0.1% bovine serum albumin (BSA) and 1.25nM PFK, final concentrations) was then dispensed, and plates were incubated at room temperature for 45 min. The luminescent detection reagent, ADP-Glo (Promega), was then added in two steps: the first reagent, ADP-Glo (which converts remaining uncatalyzed ATP), was added at 2.5uL/well and incubated for ten minutes at room temperature, and the second component, Kinase Detection reagent (which converts ADP to ATP as a substrate for luciferase-based luminescence), was added immediately after at 5uL/well, followed by one final ten minute room temperature incubation. The plates were measured on a ViewLux plate reader for luminescent signal using a clear filter with a one second exposure. The %Activity was determined from the corrected luminescence values. […]
On the technique in general: In ADP-Glo the light output rises with the ADP produced.
Take `CC(C)(C)c1nnc(NC(=O)C2c3ccccc3Oc3ccccc32)s1`: the Potency was 26.9 µM (active).

Take `CCn1nc(C(=O)NNS(=O)(=O)c2cc(/C=C/C(=O)O)cc(OC)c2OC)c2ccccc2c1=O`: the Potency result is “inactive”.

Regarding `N#Cc1cccc(CSc2ncnc(N)n2)c1`, the Potency was 26.9 µM (active).

On to `C=C(C)C(=O)Nc1cccc(C2=NOC3(C2)C[C@H](C(N)=O)N(C(=O)C(c2ccccc2)c2ccccc2)C3)c1` (some centres not stated), for which the Potency was 1.9 µM (active).

For `FC(F)(F)C1CCCN(c2nsc3ccccc23)C1` (configuration not stated), the Potency was 4.26 µM (active).

As to `O=c1[nH]c(=S)[nH]c2[nH]c(=S)[nH]c12`, the Potency was 1.9 µM (active).

As for `OCCN1CCN(C(=S)c2ccc(-c3ccccc3)cc2)CC1`, the Potency was 26.9 µM (active).

As to `Cc1nn(Cc2ccc(Cl)c(Cl)c2)c(C)c1NC(=O)c1cc(C2CC2)on1`, the Potency was 12 µM (active).

With `O=[N+]([O-])/C=C/c1ccc2c(ccn2Cc2ccccc2)c1`, the Potency is 23.9 µM (active).

As to `O=C1CSC(=S)N1/N=C/c1ccc(O)c([N+](=O)[O-])c1`, the Potency result is “inactive”.

With `O=C(Cc1ccc(Cl)c(Cl)c1)Nc1ccc(SC(F)F)cc1`, the Potency was 23.9 µM (active).

On to `Cc1ccc(NC(=O)c2cc(-c3ccc(C)o3)nc3ccccc23)nc1`, for which the Potency is 12 µM (active).

Turning to `Cn1sc(=O)c2cc(S(=O)(=O)NC3CC3)ccc21`, the Potency was 21.3 µM (active).

For the compound `Cc1cccc(-n2c(N)c(C(=O)N3CCN(C)CC3)sc2=S)c1`, the Potency is 13.5 µM (active).

For the compound `Cc1ccc(CC(=O)Nc2ccc(S(=O)(=O)N3CCOCC3)cc2)cc1C`, the Potency entry was “inactive”.

For `O=C(COC(=O)CCC(=O)c1cccs1)NCc1ccco1`, the Potency entry was “inactive”.

Regarding `O=c1ccnc(Nc2ccc(Cl)cc2)[nH]1`, the Potency is 30.1 µM (active).

`Cc1ccc(-c2nn(-c3ccccc3)cc2/C=C2\SC(=S)N(CCCCCC(=O)O)C2=O)o1`: the Potency is 30.1 µM (active).

For the compound `Cc1c(C)c2ccc(OCC(=O)N3CCN(c4cccc(Cl)c4)CC3)cc2oc1=O`, the Potency is 8.49 µM (active).

For `O=c1[nH]c2ccccc2n2c(-c3ccccc3)nnc12`, the Potency was 13.5 µM (active).

With `COc1ccc(N/C=C(\C2OC(=O)c3ccccc32)[N+](=O)[O-])cc1` (configuration not stated), the Potency result is “inactive”.

As to `C=CC1=C(C(=O)O)N2C(=O)[C@@H](NC(=O)/C(=N\OCC(=O)O)c3csc(N)n3)[C@H]2SC1`, the Potency is 4.26 µM (active).

For the compound `O=C(Cc1ccc([N+](=O)[O-])cc1)N/N=C/c1ccco1`, the Potency was 23.9 µM (active).

`O=[N+]([O-])c1c(NCCO)cc(Sc2nc3ccccc3s2)c2nonc12`: the Potency is 1.51 µM (active).

On to `COC(=O)CC(=O)N1CCN(c2ccc(Cl)c(Cl)c2)CC1`, for which the Potency was 26.9 µM (active).

For the compound `O=C(CSc1nc(O)c(Cc2ccccc2)c(=O)[nH]1)Nc1nc2c(s1)CCCC2`, the Potency was 16.9 µM (active).

Turning to `O=C1CSC(=S)N1c1ccc(Cl)c(Cl)c1`, the Potency entry was “inactive”.

For `Cc1nc(N)nc(SCc2ccc([N+](=O)[O-])cc2)c1N`, the Potency was 19 µM (active).

For the compound `O=C(NCc1ccc(Cl)c(Cl)c1)c1cccnc1`, the Potency is 26.9 µM (active).

In the case of `C=C1c2c(Cl)ccc(O)c2C(O)=C2C(=O)[C@]3(O)C(O)=C(C(N)=O)C(=O)[C@@H](N(C)C)[C@@H]3[C@@H](O)C12` (some centres not stated), the Potency entry is “inactive”.

Regarding `Cn1nnnc1NCc1ccc(Cl)c(Cl)c1`, the Potency was 23.9 µM (active).

Take `Cc1ccccc1CN1C[C@@H]2C[C@@H](c3cn(C)nc3-c3ccccc3)N3CCC[C@@]23C1=O`: the Potency result was “inactive”.
